The values below come from PubChem BioAssay AID504546 (Broad Institute, 2011).

The structures appear in SMILES notation. Inconclusive results are not listed. Active and inactive are the calls of the source.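 The calls were made as follows: active = every repeat run fits a falling-signal curve with half-maximal potency within ten times top tested dose; inconclusive = runs disagree, or flat moderate drop, or poor fit; inactive = every run inactive, including signal moving upward.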

A short description of this test: ADP-Glo luciferase signal interference – biochemical, luminescence, cherry-picked samples, set 2, artefact control for CDK5 inhibitor project, dose response (AID 504546).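 Also: 0% = DMSO wells and -100% = wells lacking ADP.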 To be noted: ADP-Glo detection reagent counter screen, 5 uM ADP; series mostly up to 30 µM; activity change, negative = inhibition: at the top concentration. In general terms: ADP-Glo first removes unused ATP, then detects ADP through luciferase.
Consider `Cc1cc(-c2nsc(=O)o2)c(S(C)(=O)=O)s1`, for which the “activity change, negative = inhibition” value is 2.16% (inactive).
Then `Cc1[nH][nH]c(=O)c1C(c1ccccc1[N+](=O)[O-])C(C#N)C#N` (stereo not given), with -5.72% (inactive); and `Cc1cccc(Nc2nc(N)c([N+](=O)[O-])c(NCCO)n2)c1`, with -6.98% (inactive).
For the molecule `Cc1cc(C)c2nc(C(F)(F)F)c(C#N)c(N)c2c1`, the “activity change, negative = inhibition” value is 0.162% (inactive).
Next, `Nc1cc2c(cc1[N+](=O)[O-])-c1ccccc1C2=NO`: -0.261% (inactive); `CCc1ncc(/C=C2\C(=O)Nc3ccccc32)[nH]1`: 6.92% (inactive).
For the molecule `CCc1c(Nc2ccccc2Cl)nc(N)[nH]c1=O`, the “activity change, negative = inhibition” value is -6.75% (inactive).
On to `COc1cccc(C(=O)c2sc(NC(C)C)nc2N)c1`, for which the “activity change, negative = inhibition” value was 6.22% (inactive).
Then `CC(C)n1cnc2c(NCc3ccc(S(N)(=O)=O)cc3)nc(NCc3ccc(S(N)(=O)=O)cc3)nc21`, with -11.1% (inactive).
For `COc1ccc2ccc3ccc(OC)c(OC(C)=O)c3c2c1`, the “activity change, negative = inhibition” value was 4.29% (inactive).
Then `O=C1Nc2cc(C(=O)N3CCC(N4CCCCC4)CC3)ccc2S/C1=C\c1ccccc1`, with -9.15% (inactive); and `Oc1ccc(-c2nc(-c3ccc(O)c(O)c3)cs2)cc1`, with 8.38% (inactive); and `CCOc1cc(C(=O)N2CCN(c3ccccn3)CC2)cc(OCC)c1OCC`, with 5.42% (inactive).
Then `N#Cc1c(N)n(C2OC(CO)C(O)C2O)c2ncnc(N)c12` (stereo not given), with 7.26% (inactive); and `Nc1nc(Nc2cccc(Cl)c2)nc(NCCO)c1[N+](=O)[O-]`, with 16.8% (inactive).
On to `Nc1nc(Nc2ccccc2)nc(NCCO)c1[N+](=O)[O-]`, for which the “activity change, negative = inhibition” value was 16.5% (inactive).
Next, `O=C(NNC(=O)c1ccco1)c1ccccc1`: 4.63% (inactive).
Then `COc1ccc2nc3c(cc2c1)c(NC(=O)c1cccs1)nn3CC(C)C`, with -13% (inactive); and `COc1ccc(C(=O)c2sc(Nc3ccccc3)nc2N)cc1`, with 14.6% (inactive).
For `Cc1ccc(-n2nc(C)c3c2C(Br)C(C)(C)CC3=O)nc1` (stereo not given), the “activity change, negative = inhibition” value was 14.4% (inactive).
Then `COc1cc(OC)cc(C(=O)N2CCN(c3ccccn3)CC2)c1`, with 1.89% (inactive).
On to `COc1cccc(OC)c1C(=O)N1CCN(c2ccccn2)CC1`, for which the “activity change, negative = inhibition” value is 11.9% (inactive).
Then `COc1ccc(Nc2nc(N)c(C(=O)c3ccc(OC)cc3)s2)cc1`, with -7.71% (inactive); and `CCCn1c(NC(=O)c2cccc(S(=O)(=O)N3CCCC3)c2)nc2ccccc21`, with 13.4% (inactive).
`Oc1ccc(/C=N/Nc2nccnc2Cl)c(O)c1`: the “activity change, negative = inhibition” value was -6.66% (inactive).
`CCNc1nc(N)nc(-c2cc(Cl)ccc2O)n1`: the “activity change, negative = inhibition” value was -11.2% (inactive).
Take `CN1CCN(C(=O)c2ccc3c(c2)NC(=O)/C(=C/c2ccccc2)S3)CC1`: the “activity change, negative = inhibition” value was 16.2% (inactive).
Then `CCC(C)(C)C1CCc2[nH]nc(C(=O)NCCN3CCOCC3)c2C1` (stereo not given), with -8.52% (inactive); and `CCNc1nc(Nc2ccc(C)c(Cl)c2)c2cnn(C)c2n1`, with 13.5% (inactive).
Then `CC(C)(C)c1ccc(C(=O)O/N=C(\N)c2ccccn2)cc1`, with 5.19% (inactive); and `Nc1ccc2c(c1)C(=NO)c1ccccc1-2`, with -0.568% (inactive); and `Nc1nc(Nc2ccccc2)sc1C(=O)c1ccccc1`, with 17.3% (inactive).
In the case of `COc1cc(C(=O)N2CCN(c3ccccn3)CC2)cc(OC)c1OC`, the “activity change, negative = inhibition” value is -10.2% (inactive).
For `Cc1nn(-c2ccc(Cl)cn2)c2c1C(=O)CC(C)(C)C2Br` (stereo not given), the “activity change, negative = inhibition” value was 1.63% (inactive).
Next, `FC(F)(F)c1ccc(N/N=C/c2cccnc2)nc1`: 18.8% (inactive).
